Experimental data as given in PubChem BioAssay (EPA / NIEHS).
Values joined by “and” are separate entries in the source; they are usually repeats but may differ in a detail not shown here. Equal entries are not always repeated. Records with an inconclusive call do not appear. More than one record can exist for a structure, and the calls need not agree. Active and inactive are the calls of the source. How the source made its calls, unless noted: active means hit-call score of the fitted dose curve at least 0.9, where 1 is the maximum; inactive means score below 0.9.

Key:
[1] = CCTE_Shafer_MEA_dev_firing_rate_mean: CCTE's Neural Network Formation Assay for Mean Firing Rate, Shafer Lab (AID 2284031);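 on AC50: curve fitted for loss of firing so AC50 reflects decreased mean firing rate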
Procedure, shortened: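 Primary rat cortical neurons on 48-well MEA plates, exposed from plating day 0 with dosing renewed on DIV 5 and 9. Mean well firing rate over active electrodes, recorded days 5, 7, 9, 12, summarised as trapezoidal AUC.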

[2] = CCTE_Shafer_MEA_dev_active_electrodes_number: CCTE's Neural Network Formation Assay for Number of Active Electrodes, Shafer Lab (AID 2284040; active means hit-call score of the fitted dose curve at least 0.9, where 1 is the maximum;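 on AC50: potency for loss of active electrodes versus DMSO so lower counts are hits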)
Procedure, shortened: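 Primary rat cortical neurons on 16-electrode MEA wells, exposed from day 0 through day 12 with compound renewed at DIV 5 and 9 feeds. Active electrodes (mean firing ≥5 spikes/min) counted at DIV 5, 7, 9, 12; trapezoidal AUC across days, loss-of-signal versus DMSO.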

[3] = CCTE_Shafer_MEA_dev_burst_rate: CCTE's Neural Network Formation Assay for Burst Rate, Shafer Lab (AID 2284042);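 on AC50: potency for loss of burst rate below DMSO control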
Procedure, shortened: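 Developmental network assay measuring how 12-day exposure of rat cortical neuron cultures alters bursting on extracellular MEA recordings. Values are AUC of well-mean burst rate across four recording days, relative to DMSO vehicle.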

[4] = CCTE_Shafer_MEA_dev_bursting_electrodes_number: CCTE's Neural Network Formation Assay for Number of Bursting Electrodes, Shafer Lab (AID 2284043; active means hit-call score of the fitted dose curve at least 0.9, where 1 is the maximum;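 on AC50: potency is for loss of bursting electrodes relative to DMSO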)
Procedure, shortened: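 Read-out is the per-well number of electrodes bursting at least once every 2 minutes, recorded on days 5, 7, 9 and 12 and collapsed by trapezoidal area under the curve. Cultures were primary rat cortical neurons on MEA plates, treated continuously from plating.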

[5] = CCTE_Shafer_MEA_dev_per_burst_interspike_interval: CCTE's Neural Network Formation Assay for Burst Interspike Interval, Shafer Lab (AID 2284044);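 further: mean spike spacing inside bursts as AUC over recordings on days 5 7 9 12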;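 on AC50: potency for a decrease of within-burst interspike interval below DMSO level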
Procedure, shortened: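 Developmental network-formation MEA in primary rat cortical cultures with exposure spanning days 0–12. Within-burst ISI is averaged per well and integrated across recording days by area under the curve, with DMSO as negative control baseline.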

[6] = CCTE_Shafer_MEA_dev_burst_duration_mean: CCTE's Neural Network Formation Assay for Mean Burst Duration, Shafer Lab (AID 2284045);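 on AC50: curve fitted for loss meaning shorter burst duration than DMSO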
Procedure, shortened: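 Read-out: average first-to-last-spike interval within single-electrode bursts, averaged over bursting electrodes per well, then summarised as area under the curve across days 5, 7, 9 and 12. Developing rat cortical networks were exposed from day 0.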

[7] = CCTE_Shafer_MEA_dev_interburst_interval_mean: CCTE's Neural Network Formation Assay for Mean Interburst Interval, Shafer Lab (AID 2284046);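 further: well-mean interburst interval of bursting electrodes as AUC over four recording days; curve fitted for decrease in interburst interval relative to DMSO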
Procedure, shortened: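 Network formation assay in primary rat cortical cultures, exposed from DIV 0 to 12. Mean interburst interval per well, integrated as AUC over four recordings.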

[8] = CCTE_Shafer_MEA_dev_network_spike_number: CCTE's Neural Network Formation Assay for Number of Network Spikes, Shafer Lab (AID 2284048);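 further: synchronized bursts across electrodes counted on days 5 7 9 12 and integrated as AUC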;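 on AC50: fit as a loss of signal meaning fewer network spikes than DMSO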
Procedure, shortened: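 Developing networks of primary rat cortical neurons are treated over 12 days starting at plating, with media and compound fully replaced on DIV 5 and 9. Network spike counts from four recording days are integrated as trapezoidal AUC.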

[9] = CCTE_Shafer_MEA_dev_network_spike_peak: CCTE's Neural Network Formation Assay for Mean Number of Electrodes in Network Spike, Shafer Lab (AID 2284049);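 on AC50: fitted for loss of signal meaning fewer electrodes in network spikes than DMSO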
Procedure, shortened: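 Rat cortical primary culture, 1.5 x 10^5 cells/well, 48-well MEA (16 electrodes/well). Dosing day 0 through DIV 12, full media/compound exchange DIV 5, 9. AxIS adaptive spike detection; AUC over days 5/7/9/12; loss-of-signal vs DMSO.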

[10] = CCTE_Shafer_MEA_dev_spike_duration_mean: CCTE's Neural Network Formation Assay for Mean Spike Duration, Shafer Lab (AID 2284051);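 further: mean network spike duration pooled as area under curve over DIV 5 to 12 recordings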;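 on AC50: potency for a decrease in mean network spike duration versus DMSO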
Procedure, shortened: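 With DMSO as baseline, loss of mean network spike duration was scored from extracellular recordings of rat cortical neurons on MEA plates. Exposure spanned plating to DIV 12; the four recording days were collapsed into one AUC value.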

[11] = target: Estrogen receptor (Homo sapiens) (UniProt P03372); test: CCTE_Deisenroth_AIME_384WELL_LUC_Active: CCTE's 384-well Estrogen Receptor Transactivation Assay with AIME metabolic competence (ERTA luciferase; metabolism positive), Deisenroth Lab (AID 2284030; active means hit-call score of the fitted dose curve at least 0.9, where 1 is the maximum)
Estrogen receptor (Homo sapiens), sequence (P03372 whole entry, looked up): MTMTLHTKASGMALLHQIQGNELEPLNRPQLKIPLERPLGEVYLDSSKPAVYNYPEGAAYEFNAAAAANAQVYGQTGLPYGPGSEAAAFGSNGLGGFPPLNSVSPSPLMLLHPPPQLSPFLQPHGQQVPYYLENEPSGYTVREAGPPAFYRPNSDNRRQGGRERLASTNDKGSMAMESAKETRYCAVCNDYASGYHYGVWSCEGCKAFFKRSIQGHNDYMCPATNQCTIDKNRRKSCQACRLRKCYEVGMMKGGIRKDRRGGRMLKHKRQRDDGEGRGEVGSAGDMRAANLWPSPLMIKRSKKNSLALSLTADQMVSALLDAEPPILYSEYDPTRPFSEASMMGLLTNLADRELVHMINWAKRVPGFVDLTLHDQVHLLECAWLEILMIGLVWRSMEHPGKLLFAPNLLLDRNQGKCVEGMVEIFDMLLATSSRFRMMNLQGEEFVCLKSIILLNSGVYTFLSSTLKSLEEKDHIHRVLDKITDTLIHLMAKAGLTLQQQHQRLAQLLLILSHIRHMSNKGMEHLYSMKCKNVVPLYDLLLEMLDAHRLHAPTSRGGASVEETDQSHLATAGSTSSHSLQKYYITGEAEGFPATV
Procedure, shortened: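 In this metabolism-positive format, a 2-hour exposure to alginate-immobilized rat S9 precedes a 24 hour luciferase transactivation readout in VM7Luc4E2 cells. Dosing spans 10 concentrations from 0.002 to 200 uM.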

[12] = target: Estrogen receptor (Homo sapiens) (UniProt P03372); test: CCTE_Deisenroth_AIME_384WELL_LUC_Inactive: CCTE's 384-well Estrogen Receptor Transactivation Assay without AIME metabolic competence (ERTA luciferase; metabolism negative), Deisenroth Lab (AID 2284038; active means hit-call score of the fitted dose curve at least 0.9, where 1 is the maximum;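 further: VM7Luc4E2 breast cells given medium preincubated 2 h with S9-free microspheres; hits raise estrogen receptor luciferase signal so potencies reflect agonists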)
Procedure, shortened: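 Metabolism-negative mode: chemicals (10-point, 0.002–200 uM) held 2 h with alginate-water microspheres, then conditioned medium applied to VM7Luc4E2 cells for 24 h. Luciferase induction referenced to 17beta-estradiol.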

[13] = CCTE_Deisenroth_AIME_384WELL_CTox_Inactive: Cytotoxicity Assessment (CTOX) in CCTE's 384-well Estrogen Receptor Transactivation Assay without AIME metabolic competence (metabolism negative), Deisenroth Lab (AID 2284039; active means hit-call score of the fitted dose curve at least 0.9, where 1 is the maximum;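 further: cell viability via live-cell protease substrate cleaved to fluorescent probe; cells exposed 24 h to medium preincubated 2 h with alginate-water beads without S9; loss of fluorescence signal means loss of viability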)
Procedure, shortened: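 Fluorescence from a live-cell protease substrate, read after 24 h in VM7Luc4E2 cells, indicated viability. Test medium came from a 2 h AIME step without hepatic S9 (alginate-water microspheres); concentrations spanned 0.002 - 200 uM, single technical replicate per run.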

[14] = target: Estrogen receptor (Homo sapiens) (UniProt P03372); test: CCTE_Deisenroth_AIME_384WELL_LUC_Shift: CCTE's 384-well Estrogen Receptor Transactivation Assay with AIME metabolic competence data shift (ERTA luciferase; difference in metabolism positive and negative), Deisenroth Lab (AID 2284041);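 further: shift is response with S9 minus without S9 so positive means metabolism raised ER signal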
Procedure, shortened: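 Test chemicals (0.002–200 uM, 10-point) were pre-incubated 2 h with alginate microspheres containing phenobarbital/beta-naphthoflavone-induced male Sprague Dawley rat liver S9 or water, then medium was transferred to VM7Luc4E2 cells for 24 h luciferase readout; shift = S9-positive minus S9-negative normalized response.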

DIO2 (gene 1734) = test: CCTE_GLTED_hDIO2: CCTE's human Deiodinase 2 (DIO2) Inhibition Assay, Great Lakes Toxicology and Ecology Division (GLTED) Lab (AID 2284050; active means hit-call score of the fitted dose curve at least 0.9, where 1 is the maximum)
Procedure, shortened: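 Cell-free human DIO2 incubated 3 h with chemical; liberated iodide quantified by Sandell-Kolthoff absorbance. Triplicate plates; loss of signal fitted vs DMSO.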

Measured: AC50

OCC(F)(F)OC(F)(F)C(F)(F)OC(F)(F)CO
not listed: [11] | [12] | [13] | [14] | DIO2 (gene 1734)
inactive: all other assays above

CCCN(CCC)c1c([N+](=O)[O-])cc(C(C)C)cc1[N+](=O)[O-]
active: [11] 13300 nM
inactive: [12] | [13] | [14]

COC(N)=O
inactive: [11] | [12] | [14]

CCCCOCCOP(=O)(OCCOCCCC)OCCOCCCC
inactive: [14]

O=P1(N(CCCl)CCCl)NCCCO1 (stereo unspecified)
not listed: [11] | [12] | [13] | [14] | DIO2 (gene 1734)
inactive: all other assays above

CC(O)C(F)(F)C(F)(F)F (stereo unspecified)
not listed: [11] | [12] | [13] | [14] | DIO2 (gene 1734)
inactive: all other assays above

COC(=O)C(F)(F)C(F)(F)OC(F)(C(F)(F)F)C(F)(F)OC(F)=C(F)F (stereo unspecified)
active: DIO2 (gene 1734) 18200 nM

CCOP(=S)(OCC)SCSCC
inactive: [1] | [3] | [5] | [6] | [7] | [8] | [10]
active: [2] 81.3 µM and 23.2 µM | [4] 76.1 µM and 23.1 µM | [7] 50000 nM | [9] 74.9 µM and 26.4 µM | [10] 72300 nM

CO/N=C(/C(=O)OC)c1ccccc1COc1ccccc1C
active: [1] 1000 nM | [2] 857 nM | [3] 403 nM | [4] 857 nM | [5] 2250 nM | [6] 863 nM | [7] 939 nM | [8] 474 nM | [9] 567 nM | [10] 688 nM

CCCCC(CC)COC(=O)c1c(Br)c(Br)c(Br)c(Br)c1C(=O)OCC(CC)CCCC (stereo unspecified)
active: [9] 330 nM
not listed: [11] | [12] | [13] | [14] | DIO2 (gene 1734)
inactive: all other assays above

O=C(O)C(F)(F)C(F)(F)C(=O)O
not listed: [11] | [12] | [13] | [14] | DIO2 (gene 1734)
inactive: all other assays above

O=S(=O)(c1ccc(O)cc1)c1ccc(O)cc1
not listed: [11] | [12] | [13] | [14] | DIO2 (gene 1734)
inactive: all other assays above
